CYP2C19 inhib – blockers of cytochrome P450 2C19 activity – biochemical, luminescence, ADME assay, primary screen | actives 21% (n = 96,000) | CYP2C19 Supersomes, luciferin-H EGE luminescence, 30 min | inhibition, % at 5 µM | AID 778, 2007;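 active = CYP2C19 inhibition above a set limit at 5 µM in the primary screen, cut at about 50% in these data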;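 note: plate controls were negative control wells for no effect and 2.5 mM tranylcypromine positive control for full effect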
CYP2C9 inhib – blockers of cytochrome P450 2C9 activity – biochemical, luminescence, ADME assay, primary screen; P11712; inhibition, % at 5 µM; AID 777, 2007; CYP2C9 Supersomes, luciferin-H conversion; actives 20% (n = 96,000);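 active = blocking of liver enzyme CYP2C9 beyond about 50% at 5 µM, limit read from the data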
CYP2C19 activ – human CYP2C19 activators, primary screen, biochemical, luminescence; Cytochrome P450 2C19 (Homo sapiens), P33261; activation factor at 5 µM; recombinant CYP2C19, luciferin-H EGE luminescence; stronger effect = higher value; 0 = fully inhibited enzyme, 1 = untreated enzyme; AID 1025, 2008; 96,000 tested, under 10 active;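 active = activation factor of at least 2 at 5 µM in the primary screen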;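 note: 0 = wells with 2.5 mM tranylcypromine and 1 = vehicle-only wells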
PLAP act – PLAP enzyme activators, biochemical, luminescence, HTS. purified PLAP enzyme, luminescent substrate read-out; stronger effect = higher value. activation fold at 20 µM. actives 1.2% (n = 96,000); in the data active = activation fold above about 2
Target sequence (P05187 whole entry, looked up): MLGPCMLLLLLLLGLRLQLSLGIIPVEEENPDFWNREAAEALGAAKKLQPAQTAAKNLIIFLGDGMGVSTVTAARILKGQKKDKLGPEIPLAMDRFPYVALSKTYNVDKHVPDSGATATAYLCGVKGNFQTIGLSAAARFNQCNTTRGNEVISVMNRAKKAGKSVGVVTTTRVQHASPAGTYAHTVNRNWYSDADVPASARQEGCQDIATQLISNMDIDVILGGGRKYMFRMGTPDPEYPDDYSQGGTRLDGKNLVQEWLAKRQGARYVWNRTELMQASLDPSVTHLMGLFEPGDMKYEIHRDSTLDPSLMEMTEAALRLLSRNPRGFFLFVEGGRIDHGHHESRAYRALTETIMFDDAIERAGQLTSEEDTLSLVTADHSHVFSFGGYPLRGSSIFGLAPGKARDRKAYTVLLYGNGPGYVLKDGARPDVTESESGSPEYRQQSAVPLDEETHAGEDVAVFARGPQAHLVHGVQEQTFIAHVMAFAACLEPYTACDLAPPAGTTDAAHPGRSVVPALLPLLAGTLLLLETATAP
CYP2C9 activ – human CYP2C9 activators, primary screen, biochemical, luminescence; Cytochrome P450 2C9 (Homo sapiens), P11712; recombinant CYP2C9, luciferin-H conversion; stronger effect = higher value; factor 1 = untreated enzyme, 0 = blocked; activation factor at 5 µM; actives 1.4% (n = 96,000); AID 1024, 2008;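 active = activation factor of 2 or more for CYP2C9 at a 5 µM dose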;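 note: 0 = sulfaphenazole-blocked wells and 1 = vehicle-only wells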
An asterisk follows results filed as active. A selection: hits, their analogues and other compounds. The true share with any hit is near 31%.

SMILES	CYP2C19 inhib	CYP2C9 inhib	CYP2C19 activ	PLAP act	CYP2C9 activ
O=C(c1cccs1)N1CCN(Cc2cccnc2)CC1	83*	37	0.2	1	0.6
COc1cccc(OCC(=O)N(Cc2nc(-c3ccc(Cl)cc3)no2)C(C)C)c1	88*	87*	0.1	1.4	0.1
Brc1cccc(-c2nc(-c3ccncc3)no2)c1	97*	52*	0	0.9	0.5
CC(=O)Nc1ccc(C(=O)n2nc(C)cc2C)cc1	4	-8	1	1	1.1
N=c1n(Cc2ccccc2)c2ccccc2n1CC(O)COc1ccccc1 (stereo unspecified)	-2	-1	1	1.1	1
CCOC(=O)c1cnc2ccc(C)cc2c1Nc1ccc(N2CCOCC2)cc1	78*	81*	0.2	1.1	0.2
COc1ccc(CC(=O)OCC(=O)NC(=O)NC23CC4CC(CC(C4)C2)C3)cc1	32	66*	0.7	1	0.3
Cc1ccc(C(=O)N/C(=C/c2cccs2)C(=O)N2CCCCCC2)cc1	32	51*	0.7	1.1	0.5
COCc1[nH]nc2c1C(c1ccsc1)C(C#N)=C(N)O2 (stereo unspecified)	4	-8	1	0.8	1.1
O=c1[nH]c(=O)n(Cc2ccco2)c2c1C(C(F)(F)F)(C(F)(F)F)N=C(CCc1ccccc1)N2	22	68*	0.8	1.1	0.3
Cc1c(NC(=O)OCCSc2nc(N(C)C)nc(N(C)C)n2)sc(=S)n1C	14	5	0.9	1	0.9
ON1C2CCCCC2N(O)C1c1c(F)c(F)c(F)c(F)c1F (stereo unspecified)	13	-4	0.9	0.8	1
O=C(C1CCN(S(=O)(=O)c2cnc[nH]2)CC1)N1CCN(c2ncccn2)CC1	-17	-16	1.2	1	1.2
C=CCN(C(=O)CNC(=O)c1ccco1)C(C(=O)NC1CCCCC1)c1ccc(OC)cc1OC (stereo unspecified)	46	46	0.5	1.8	0.5
Cc1cccc(N=C(N2CCOCC2)P(=O)(N2CCOCC2)N2CCOCC2)c1	-3	19	1	1.6	0.8
Cc1noc(C)c1CSc1nnc(-c2cc(Cl)ccc2Cl)n1N	32	25	0.7	1	0.8
CCCC(=O)NC(=S)Nc1ccccc1C(F)(F)F	55*	50*	0.5	1.1	0.5
COc1ccc2c(c1OC)C(=O)N(c1cccc(C)c1)C2=O	20	-211	0.8	0.9	3.1*
Cc1ccc(S(=O)(=O)C2(C(=O)N(C)C3CCCCC3)CC2)cc1	50*	8	0.5	1.1	0.9
Cc1nc2c(c3c1[nH]c1ccccc13)C(=O)CC(C)(C)C2	39	-183	0.6	1.1	2.8*
CCOC(=O)C1CCCCN1Cc1cc(OC)ccc1OC (stereo unspecified)	46	15	0.5	1.1	0.9
CCOCCCNC(=O)CCNC(=O)c1cc(OC)c(OC)c(OC)c1	-4	-12	1	1	1.1
CC(Sc1nnc(N)s1)c1ccccc1Cl (stereo unspecified)	96*	51*	0	0.7	0.5
CC12CC3CC(C)(C1)CC(C(=O)NC(=S)N1CCOCC1)(C3)C2	5	-4	0.9	1	1
O=c1[nH]c(SCc2n[nH]c(=S)n2-c2ccccc2)nc2ccccc12	73*	80*	0.3	1.1	0.2
SMILES	CYP2C19 inhib	CYP2C9 inhib	CYP2C19 activ	PLAP act	CYP2C9 activ
CCN(CC)C(=O)CSc1nc2cc(OC)c(OC)cc2c(=O)n1Cc1ccc(Cl)cc1	11	43	0.9	1	0.6
Oc1c(Br)cc(C2N=C(c3ccccc3)NO2)cc1Br (stereo unspecified)	22	25	0.8	1	0.8
CC(C)(C)c1ccccc1OCC(=O)Nc1ncn[nH]1	42	21	0.6	2*	0.8
C=CCC(C)(NCc1ccccc1)c1ccco1 (stereo unspecified)	35	22	0.6	1.1	0.8
COC(=O)Cn1cnc2c(nnn2-c2ccc(C)cc2)c1=O	32	7	0.7	0.9	0.9
COc1ccccc1N1CCN(C(=O)CSc2ccccc2)CC1	44	46	0.6	1.3	0.5
CC(c1ccccc1)N1CCn2c(nc3cc(NC(=O)NC4CCCCC4)ccc32)C1 (stereo unspecified)	12	31	0.9	2.9*	0.7
CCSc1c(-c2ccccc2)nc2c(C)cccc2c1C(=O)O	-1	78*	1	1.4	0.2
CC(=O)N(C)C1=C(N2CCOCC2)C(=O)c2ccccc2C1=O	-5	-6	1.1	0.9	1.1
CC1CCCCN1C(=O)C12CCC(C)(/C(=N/O)C1)C2(C)C (stereo unspecified)	-7	-9	1.1	0.8	1.1
COC(=O)C1=C(C)NC(=O)NC1c1ccc(OCC(=O)N2CCCCC2)cc1 (stereo unspecified)	-9	11	1.1	1.1	0.9
CCOC(=O)Cc1csc(NC(=O)c2ccoc2C)n1	93*	74*	0.1	1.2	0.3
COC(=O)COc1ccc(C(=O)OC)cc1	81*	29	0.2	0.9	0.7
C=CCn1c(SCC(=O)Nc2ccc(C(=O)OCC)cc2)nnc1-c1cccs1	-8	5	1.1	0.9	0.9
O=C(CN1C(=O)C2CC=CCC2C1=O)Nc1nnc(SCc2ccc(F)cc2)s1 (stereo unspecified)	-2	-16	1	1.3	1.2
COc1cc(OC)cc(C(=O)NC(=S)NCCc2ccccc2)c1	48	51*	0.5	1.1	0.5
COc1ccc(OC)c(C2C=C(c3ccc(C)c(C)c3)Nc3nnnn32)c1 (stereo unspecified)	97*	96*	0	1.1	0
Cc1ccc(NC(=O)c2ccccc2N(C)S(C)(=O)=O)cc1C	50*	-5	0.5	1.1	1
O=C(Nc1cccc2ccccc12)N1CCOCC1	-3	-1	1	0.8	1
CCCOc1cccc(OCCSc2nc(C)cc(=O)[nH]2)c1	46	51*	0.5	1.2	0.5
C=CCc1c(C)nc2c(C(=O)O)cnn2c1C	-4	9	1	1	0.9
COc1cccc(C(=O)N/N=C2\SCC(=O)N2Cc2ccc3c(c2)OCO3)c1	34	88*	0.7	1	0.1
Cc1occc1C(=O)Nc1ccc2ccccc2c1	39	30	0.6	0.9	0.7
O=C(NC(=S)NCc1ccccc1)C1CCCCC1	22	14	0.8	1	0.9
COCCn1c(SCc2ccc(C(=O)OC)o2)nc2cc(Cl)ccc2c1=O	94*	93*	0.1	1.6	0.1
N#CC1=C(N)N(c2ccccc2Sc2ccccc2)C(=O)C1	16	10	0.8	1.3	0.9
Clc1ccc(Cl)c(-c2ccc(/C=N/c3ncn[nH]3)o2)c1	4	-187	1	0.9	2.9*
O=C(CCC1CCCCC1)Nc1ccccc1O	93*	64*	0.1	0.9	0.4

Screens deposited in PubChem BioAssay by Sanford-Burnham Center for Chemical Genomics.
